Compounds with a hit are over-represented: about 1.7% of the library has one in this group of screens.
Mtb hypoxia rep – reduces hypoxia-regulated biosensor signal in M. tuberculosis. M. tuberculosis hypoxia-regulated fluorescent reporter, fluorescence. fluorescence inhibition, % (test concentration not listed). 300,000 tested, 0.1% active; in the data active = fluorescence inhibition mostly above about 23%, no sharp cut-off; inactive = mostly below about 17%
RecA intein inh – Mtb RecA intein splicing inhibition | AID 2221 | P9WHJ3 | 290,000 tested, 0.75% active | inhibition, % (concentration not given with the values) | cell-free RecA intein splicing, fluorescence; in the data active = inhibition above about 30%; inconclusive = no clear call, values can overlap the other calls;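 also: 0% = vehicle wells and 100% = reference inhibitor control wells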
Target sequence (P9WHJ3 whole entry, looked up): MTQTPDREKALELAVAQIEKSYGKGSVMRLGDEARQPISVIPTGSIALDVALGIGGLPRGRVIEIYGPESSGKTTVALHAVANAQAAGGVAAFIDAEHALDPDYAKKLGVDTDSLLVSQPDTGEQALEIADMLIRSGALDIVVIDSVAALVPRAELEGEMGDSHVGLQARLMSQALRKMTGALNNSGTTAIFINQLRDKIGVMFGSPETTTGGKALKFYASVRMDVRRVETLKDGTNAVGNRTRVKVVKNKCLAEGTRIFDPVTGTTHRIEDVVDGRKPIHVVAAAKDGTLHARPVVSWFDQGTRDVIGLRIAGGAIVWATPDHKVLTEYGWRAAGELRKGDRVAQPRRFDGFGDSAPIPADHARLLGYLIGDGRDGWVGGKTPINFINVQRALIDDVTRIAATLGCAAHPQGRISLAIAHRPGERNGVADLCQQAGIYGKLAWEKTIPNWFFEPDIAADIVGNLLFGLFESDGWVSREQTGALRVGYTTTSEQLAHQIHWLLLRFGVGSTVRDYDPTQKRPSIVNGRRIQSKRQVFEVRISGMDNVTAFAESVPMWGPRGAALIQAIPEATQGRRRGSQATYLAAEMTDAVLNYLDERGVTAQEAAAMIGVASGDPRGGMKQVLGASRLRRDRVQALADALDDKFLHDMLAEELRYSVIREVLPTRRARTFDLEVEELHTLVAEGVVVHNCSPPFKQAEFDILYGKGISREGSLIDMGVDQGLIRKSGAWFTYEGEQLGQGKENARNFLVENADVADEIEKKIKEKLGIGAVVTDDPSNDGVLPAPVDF
CCHFV vOTU inh – CCHFV vOTU protease inhibition | 370,000 tested, 0.55% active | AID 651958 | inhibition, % at 11.5 µM | Pep-AMC fluorescence; in the data active = inhibition above about 30%; also: 0% = vehicle wells with enzyme and 100% = no enzyme wells
Mtb bLac sens – beta-lactam sensitization of Mtb H37Rv; inhibition, % at 25 µM; M. tuberculosis H37Rv growth with meropenem, percent inhibition; 330,000 tested, 0.27% active; call rule not given here;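 also: growth measured after seven days incubation then overnight dye step; 0% = bacteria only wells and 100% = bacteria with antibiotic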
PfHsp40 yeast – restores yeast growth despite PfHsp40 toxicity; growth rescue, % at 12.5 µM; S. cerevisiae expressing PfHsp40, growth rescue, ATP luminescence; 340,000 tested, 0.68% active; in the data active = growth rescue above about 28%, passing the limit was not always enough; inconclusive = no clear call, values can overlap the other calls;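 also: yeast W303a lacking pdr1 and pdr3 grown in galactose medium; growth measured after three days at 30 °C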
Numbers without * were called inactive; u = inconclusive; x = not tested or not shown.

SMILES	Mtb hypoxia rep	RecA intein inh	CCHFV vOTU inh	Mtb bLac sens	PfHsp40 yeast
C(/C=C/c1ccccc1)=NNc1nc2ccccc2s1	10	x	x	x	x
O=C(O)[C@]1(S(=O)(=O)c2ccccc2)CC2ON=C(c3cccc(Br)c3)C2C1 (stereo partly specified)	2	x	x	x	x
Cc1ccc(CNC(=O)CSc2ccc(-c3ccccn3)nn2)cc1	12	1	5	-11	219*
COc1ccc(CN2CCN(Cc3ccco3)CC2)cc1	-8	1	11	2	1
COc1ccc(C=NNC(=O)CN(Cc2ccccc2)S(=O)(=O)c2ccc3c(c2)OCCO3)cc1	2	x	x	x	x
O=C(CCN1CCOCC1)N/N=C/c1cc(Br)cc(Br)c1O	x	0	-12	8	40*
CN(C)c1ccc(NC(=O)C2C3C=CC(C3)C2C(=O)O)cc1 (stereo unspecified)	-15	0	78*	5	-2
Cc1ccc(OC(=O)COc2ccccc2C)c(-n2nc3ccccc3n2)c1	5	20	3	13	0
CCCOC(=O)C(C)=NNC(=O)c1ccco1	1	x	x	x	x
COC(=O)COc1ccccc1C(N)=O	5	1	-5	-4	-2
CCCCCc1ccc(OCCCC[n+]2cccc(C)c2)c(CCCCC)c1	x	x	16	100	95*
CC(C)C(C(=O)N1CCN(C(=O)OC(C)(C)C)CC1)n1cc(-c2cn(C(C)C(=O)N3CCN(C(=O)OC(C)(C)C)CC3)nn2)nn1 (stereo unspecified)	-3	x	x	x	x
O=c1c2c(-c3ccccc3)csc2nc2c3ccccc3c(NCCN3CCOCC3)nn12	41*	-6	-36	x	0
Cc1nc2c(-c3ccc(F)cc3)c(C)[nH]n2c(=O)c1Cl	-12	43*	-1	91	1
CC(C)CCOC(=O)C[N+](C)(C)CCOC1CC2CCC1(C)C2(C)C (stereo unspecified)	41*	0	7	93	-1
O=c1[nH]c(-c2ccccn2)nc(C(F)(F)F)c1Br	5	0	-3	72	133*
O=C(NCc1cccnc1)/C(=C/c1ccc(-c2ccc(Cl)cc2)o1)S(=O)(=O)c1ccccc1	9	35*	-8	99	-1
COc1ccc(N2C(=O)CC(SCc3ccc(Cl)cc3)C2=O)cc1 (stereo unspecified)	12	0	5	-7	70*
c1ccc(Cn2cc(-c3cccnc3)cn2)cc1	17	x	14	5	553*
COc1ccc(-c2sc3ccccc3c2-c2ccc(OCCN(C)C)cc2)cc1	47*	x	4	100	19
COC(=O)COc1ccc(-c2ccc(F)cc2)cc1C=O	3	0	-10	-5	63*
Cc1c(C(=O)N(Cc2ccccc2)Cc2cccs2)cnn1-c1ccc(Cl)cc1	x	12	11	4	117*
O=c1ccc(-c2n[nH]c(=S)n2-c2ccc(F)c(Cl)c2)n[nH]1	7	-7	5	-7	52*
O=C(CN1CCCc2ccccc21)N/N=C/c1c(O)ccc2ccccc12	x	7	10	13	179*
CN(c1ccccc1)c1nc(N2CCCC2)nc(-n2ccnc2)n1	x	14	9	99	393*
SMILES	Mtb hypoxia rep	RecA intein inh	CCHFV vOTU inh	Mtb bLac sens	PfHsp40 yeast
Cc1ccc(CSc2nnc(-c3ccncc3)n2CC2CCCO2)cc1 (stereo unspecified)	-10	4	12	u	54*
O=[N+]([O-])c1cccc2c(N3CCOCC3)ccnc12	12	8	7	-1	-1
CC(=O)c1ccc(Sc2nnnn2-c2ccccc2)c([N+](=O)[O-])c1	16	31*	-5	98	0
CC(C)(C)c1ccc(-c2cc(-c3ccccc3O)[nH]n2)cc1	6	19	6	84	34*
CN(C)S(=O)(=O)c1cccc(NC(=S)NNC(=O)c2cc3ccccc3cc2O)c1	x	x	15	11	219*
CC(Sc1ncnc2ccccc12)C(=O)Nc1ccc2c(c1)OCO2 (stereo unspecified)	x	5	12	4	42*
CC(C)C[C@H](N)c1nnc(S(=O)(=O)Cc2ccc(F)cc2)o1	x	34*	x	38	u
O=Cc1c(Cl)nc2ccccn2c1=O	0	6	7	1	1
CCC1=C(OC(=O)N(CC)CC)N2C(=O)OC(=NCCOC)[C@]2(Cc2ccccc2)C2C1=CCC1C(=O)NC(=O)C12 (stereo partly specified)	16	x	x	x	x
CC1CN(C(C)CO)C(=O)c2cccc(N(C)C)c2OC1CN(C)Cc1ccncc1 (stereo unspecified)	2	x	x	x	x
CNC(=O)[C@@]1(C)C=CC(Cc2ccccc2)N1C(=O)OC (stereo partly specified)	4	x	x	x	x
COc1ccc(NC(=O)COc2ccccc2C)cc1S(=O)(=O)N1CCCCC1	0	5	-8	-3	21
COC(=O)C(NC(=O)NCc1ccccc1Cl)C(C)C (stereo unspecified)	8	x	x	x	x
O=C(COc1cc2oc(=O)c3c(c2cc1Cl)CCC3)Nc1cccnc1	-7	-2	6	-4	1
CCC(CCC=C(C)C)C(=O)N(Cc1ccccc1)c1ccccc1 (stereo unspecified)	2	x	x	x	x
O=c1[nH]c(=O)n(C2CC(O)C(CO)O2)cc1F (stereo unspecified)	0	x	x	x	x
O=C(CNC(=O)C1COc2ccccc2O1)NN=Cc1ccc(O)cc1O (stereo unspecified)	-3	x	x	x	x
COc1ccc(C=NNC(=O)c2ccccc2Br)cc1COc1ccccc1	-10	x	x	x	x
NC(=O)c1cc([N+](=O)[O-])ccc1Nc1ccccc1	2	x	7	-10	48*
CC1C=C(C(=O)NCc2nc3ccccc3[nH]2)OC(OCCCCO)C1 (stereo unspecified)	7	x	x	x	x
CN(C)c1ccc(NC(=NS(=O)(=O)c2cccs2)c2ccccc2)cc1	-6	x	x	x	x
O=S(=O)(Oc1ccccc1C=Nn1cnnc1)c1ccccc1	1	x	x	x	x
CCOC(=O)C1CCCCC12C(C#N)=C(N)Oc1n[nH]c(C)c12 (stereo unspecified)	2	23	-6	1	2
CCOc1ccccc1C=Nn1c(C2CCCCC2)n[nH]c1=S	-3	x	x	x	x
N#C/C(=N\Nc1ccccc1Cl)C(=O)c1ccccc1	x	1	-4	-10	-1
SMILES	Mtb hypoxia rep	RecA intein inh	CCHFV vOTU inh	Mtb bLac sens	PfHsp40 yeast
CCOC(=O)c1c(C)[nH]c(C(=O)N/N=C\c2ccccc2O)c1C	x	-1	1	3	37*
Cc1nc(NN=Cc2ccc(O)cc2)c2cnn(-c3ccccc3)c2n1	-4	x	x	x	x
O=c1[nH]c(/C=C\c2cccnc2)c([N+](=O)[O-])c(=O)[nH]1	-2	2	15	-2	-2
CCCOc1cc(N)ccc1C(=O)OCCN(CC)CC	-1	x	-3	-1	0
Fc1ccc2nc3[nH]c4ccccc4c3nc2c1	-1	0	7	-5	47*
O=[N+]([O-])c1cc(CN2CCN(c3cccc(C(F)(F)F)c3)CC2)c2cccnc2c1O	6	0	13	87	48*
C#CCOCCOCCOCCNc1nc(N2CCN(C(=O)C(CCC(=O)O)n3cc(C(N)CC(C)C)nn3)CC2)nc(N2CCN(C(=O)C(C(C)CC)n3cc(C(N)CO)nn3)CC2)n1 (stereo unspecified)	-4	x	x	x	x
COC(CN(C(=O)CCl)C(C(=O)NC1CCCCC1)c1ccc(C)cc1)OC (stereo unspecified)	10	32*	6	-4	0
Fc1ccc(CNc2nc(-c3ccccc3)nc3ccccc23)cc1	-8	19	8	x	2

Assay outcomes deposited in PubChem by several laboratories.
